From ChEMBL document CHEMBL3988442, “University of Dundee, Small-Polar-MMV Screening Library” (2021)

Target: T1, Proteasome subunit beta (Trypanosoma cruzi) (UniProt O96673)
T1 sequence (whole entry): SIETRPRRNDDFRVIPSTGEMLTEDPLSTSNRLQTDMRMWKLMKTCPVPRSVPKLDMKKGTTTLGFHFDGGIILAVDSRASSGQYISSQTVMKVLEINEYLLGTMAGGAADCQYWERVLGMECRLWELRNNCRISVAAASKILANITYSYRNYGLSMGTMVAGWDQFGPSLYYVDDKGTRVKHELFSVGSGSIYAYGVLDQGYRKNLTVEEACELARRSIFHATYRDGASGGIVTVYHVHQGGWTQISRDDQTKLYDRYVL
Experiment: Trypanosoma cruzi proteasome chymotrypsin-like activity (TcProtChymo) assay. Further: in the data most compounds retested in dose-response had high values.
Type: functional
Parameters: scale not given: direction of the effect not stated beside the values
Conditions: 9.37 µM

Structure (SMILES) | Percent Effect
COCC1CC2(CCN(C(=O)c3cccn3C)CC2)CN1C(C)C (stereo not drawn) | 0.761%
CCN(Cc1cccc(Cl)c1)Cn1nc(C)c2c(C)onc2c1=O | -0.18%
CC(C)c1nc(CC(=O)Nc2nc(CN3CCCCCC3)cs2)cs1 | 4.61%
COc1cccc(CN(C)S(=O)(=O)N2CCOCC2)c1 | 22.1%
Cc1nn(C)c(N(C)C)c1CNCc1cccc(OCCN(C)C)c1 | 14.4%
Cc1ccc(CNC(=O)CCSCc2csc(C)n2)cn1 | 0.0819%
CCO[C@@H]1CC[C@H]2[C@H]1OCCN2C(=O)C1CCOCC1 | 18.2%
CCC1CCCCN1C(=O)c1ccc2[nH]nnc2c1 (stereo not drawn) | 19.5%
FC(F)(F)C1CCCn2c(CNCc3ccsc3)nnc21 (stereo not drawn) | 20.2%
CCC1(CC)Cc2ccccc2-c2nc(NCCO)[nH]c(=O)c21 | 26.4%
Cc1nc(C)n(CC2CCCCN2CCC(=O)Nc2cc(C)on2)n1 (stereo not drawn) | 11%
Cc1nc(C)n(CC2CN(CC(=O)Nc3nccs3)CCO2)n1 (stereo not drawn) | 7.19%
CC(NC(=O)NCCOc1ccc(F)c(F)c1)c1nncn1C (stereo not drawn) | 12.5%
COCCNc1nc(C2CCCC2)nc2c1CCNCC2 | -38.6%
Cc1ccc(CNS(=O)(=O)CC2=NC(=O)n3cccc3C2=O)cc1 | 7.21%
CCS(=O)(=O)N(C)C(=O)c1cc(C)n(-c2cccc(OC)c2)c1C | 4.34%
Cn1ncc2c(=O)[nH]c(CN(Cc3ccco3)C3CCCC3)nc21 | 14.7%
O=C(CS(=O)(=O)CC1CCCCC1)NC1CCCCNC1=O (stereo not drawn) | -2.7%
CC(N(C)Cc1nc2c(cnn2C)c(=O)[nH]1)C(C)(C)C (stereo not drawn) | 7.72%
CC(C)c1nc(C2CCCN2C(=O)c2nccnc2N)no1 (stereo not drawn) | 6.1%

Structure (SMILES) | Percent Effect
O=C1CC(N(C(=O)c2ccc3c(c2)CCC3)C2CC2)C(=O)N1 (stereo not drawn) | 5.98%
CCn1cnnc1CNC(=O)N1CCC(Cc2cccnc2)CC1 | 0.0808%
CC(NC(=O)NCc1cccc(N2CCCC2=O)c1)c1ccccc1 (stereo not drawn) | 7.36%
O=C1N(c2ccc(F)cc2)Cc2nc(=O)n(Cc3cccc(Cl)c3)n21 | 5.36%
Cc1noc2nc(C3CCN(Cc4cccnc4)CC3)cc(C(F)F)c12 | 2.03%
CCOc1cccc(C(=O)NCCC(=O)Nc2ccncc2)c1 | 13.7%
O=S(=O)(Cc1ccccc1F)NCCN1CCOCC1 | 12.6%
O=C(NCCc1ccccc1)C1CCC(Cn2cnnn2)CC1 (stereo not drawn) | 3.88%
CC(C)c1nnc2n1CCN(Cc1csc(CC(=O)N(C)C)n1)C2 | 11.5%
Cc1cc(C)n(CC2CCCN2C(=O)CCc2cscn2)n1 (stereo not drawn) | -4.51%
CC(=O)N1CCC(C(=O)N(C)[C@@H]2CCC[C@@H](N3CCCC3)[C@@H]2O)CC1 | 13.4%
N#Cc1ccc(OCCCN2CCc3cncnc3C2)cc1 | -6.14%
Cc1cnn(CCNCC(=O)NCCOc2ccccc2)c1 | 6.85%
CC(CCN1CCn2nc(CNC(=O)N(C)C)cc2C1)c1ccccc1 (stereo not drawn) | 6.9%
COc1ccc(CN(C)Cc2nc3c(cnn3C)c(=O)[nH]2)cc1OC | 16.5%
CCOC(=O)C1CCCN(c2ccc(-c3nc(C)no3)cn2)C1 (stereo not drawn) | 0%
CC1Cc2ccccc2N1Cc1occc1C(=O)OCC(N)=O (stereo not drawn) | 5.91%
CC(C)Oc1ccccc1CNC(=O)N1CCC(n2cncn2)CC1 | 17.3%
COCC(O)CN(C)C(=O)NC1CCN(Cc2ccccn2)CC1 (stereo not drawn) | 15.4%

Organism: Homo sapiens
Experiment: To identify inhibition of the IFN signalling (Jak-Stat) pathway via expression of an eGFP reporter gene under the control of an IFN-stimulated response element (ISRE) containing MxA promoter.
Type: functional
Parameters: scale not given: direction of the effect not stated beside the values
Conditions: 30 µM

Structure (SMILES) | Percent Effect
COCC1CC2(CCN(C(=O)c3cccn3C)CC2)CN1C(C)C (stereo not drawn) | -12.3%
CCN(Cc1cccc(Cl)c1)Cn1nc(C)c2c(C)onc2c1=O | 14.3%
CC(C)c1nc(CC(=O)Nc2nc(CN3CCCCCC3)cs2)cs1 | 1.12%
COc1cccc(CN(C)S(=O)(=O)N2CCOCC2)c1 | 23.5%
Cc1nn(C)c(N(C)C)c1CNCc1cccc(OCCN(C)C)c1 | 23.3%
Cc1ccc(CNC(=O)CCSCc2csc(C)n2)cn1 | 8.57%
CCO[C@@H]1CC[C@H]2[C@H]1OCCN2C(=O)C1CCOCC1 | 2.97%
CCC1CCCCN1C(=O)c1ccc2[nH]nnc2c1 (stereo not drawn) | 1.34%
FC(F)(F)C1CCCn2c(CNCc3ccsc3)nnc21 (stereo not drawn) | -14.2%
CCC1(CC)Cc2ccccc2-c2nc(NCCO)[nH]c(=O)c21 | 29.8%
Cc1nc(C)n(CC2CCCCN2CCC(=O)Nc2cc(C)on2)n1 (stereo not drawn) | 5.13%
Cc1nc(C)n(CC2CN(CC(=O)Nc3nccs3)CCO2)n1 (stereo not drawn) | 20.3%
CC(NC(=O)NCCOc1ccc(F)c(F)c1)c1nncn1C (stereo not drawn) | 16.9%
COCCNc1nc(C2CCCC2)nc2c1CCNCC2 | -3.26%
Cc1ccc(CNS(=O)(=O)CC2=NC(=O)n3cccc3C2=O)cc1 | -19.8%
CCS(=O)(=O)N(C)C(=O)c1cc(C)n(-c2cccc(OC)c2)c1C | 28.1%
Cn1ncc2c(=O)[nH]c(CN(Cc3ccco3)C3CCCC3)nc21 | 6.82%
O=C(CS(=O)(=O)CC1CCCCC1)NC1CCCCNC1=O (stereo not drawn) | -1.34%
CC(N(C)Cc1nc2c(cnn2C)c(=O)[nH]1)C(C)(C)C (stereo not drawn) | 24.6%
CC(C)c1nc(C2CCCN2C(=O)c2nccnc2N)no1 (stereo not drawn) | 12.1%

Structure (SMILES) | Percent Effect
O=C1CC(N(C(=O)c2ccc3c(c2)CCC3)C2CC2)C(=O)N1 (stereo not drawn) | 25.8%
CCn1cnnc1CNC(=O)N1CCC(Cc2cccnc2)CC1 | 7.54%
CC(NC(=O)NCc1cccc(N2CCCC2=O)c1)c1ccccc1 (stereo not drawn) | -2.7%
O=C1N(c2ccc(F)cc2)Cc2nc(=O)n(Cc3cccc(Cl)c3)n21 | -6.59%
Cc1noc2nc(C3CCN(Cc4cccnc4)CC3)cc(C(F)F)c12 | 25.1%
CCOc1cccc(C(=O)NCCC(=O)Nc2ccncc2)c1 | 3.36%
O=S(=O)(Cc1ccccc1F)NCCN1CCOCC1 | -12.7%
O=C(NCCc1ccccc1)C1CCC(Cn2cnnn2)CC1 (stereo not drawn) | -9.79%
CC(C)c1nnc2n1CCN(Cc1csc(CC(=O)N(C)C)n1)C2 | 34.2%
Cc1cc(C)n(CC2CCCN2C(=O)CCc2cscn2)n1 (stereo not drawn) | -4.45%
CC(=O)N1CCC(C(=O)N(C)[C@@H]2CCC[C@@H](N3CCCC3)[C@@H]2O)CC1 | 13.2%
N#Cc1ccc(OCCCN2CCc3cncnc3C2)cc1 | 18.3%
Cc1cnn(CCNCC(=O)NCCOc2ccccc2)c1 | 25.5%
CC(CCN1CCn2nc(CNC(=O)N(C)C)cc2C1)c1ccccc1 (stereo not drawn) | 16.3%
COc1ccc(CN(C)Cc2nc3c(cnn3C)c(=O)[nH]2)cc1OC | 11.6%
CCOC(=O)C1CCCN(c2ccc(-c3nc(C)no3)cn2)C1 (stereo not drawn) | 1.88%
CC1Cc2ccccc2N1Cc1occc1C(=O)OCC(N)=O (stereo not drawn) | 17%
CC(C)Oc1ccccc1CNC(=O)N1CCC(n2cncn2)CC1 | 7.86%
COCC(O)CN(C)C(=O)NC1CCN(Cc2ccccn2)CC1 (stereo not drawn) | 7.67%
